Rows were chosen to be rich in hits. Some 1.2% of all compounds tested hit in one or more screens of this group.
BJeLR viability = MLPCN primary cell-based screen for lethality selective to Ras in HRASV12 cells | BJeLR (HRASV12) viability, CellTiter-Glo ATP luminescence, 48 h | inhibition, % (test concentration not listed) | actives 0.17% (n = 300,000) | AID 1554, 2009; in the data active = inhibition above about 50%
ugtP null kill = growth inhibition of ugtP-null S. aureus, primary screen, RN4220 ugtP deletion, OD600. 16 h. growth inhibition, % (concentration not given with the values). actives 0.54% (n = 330,000). AID 1259309, 2017; in the data active = growth inhibition above about 68%;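 also: plate controls were untreated wells for no effect and antibiotic for full effect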
RN4220 kill = growth inhibition of S. aureus RN4220, primary screen, OD600; inhibition, % (concentration not given with the values); actives 0.33% (n = 330,000); 16 h; in the data active = inhibition above about 85%;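 also: plate controls were untreated cells for no effect and reference antibiotic for full effect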
MazEF act = activators of E. coli MazEF toxin-antitoxin RNase, primary screen, biochemical, fluorescence, uHTS; Endoribonuclease toxin MazF (Escherichia coli (strain K12)), P0AE70; actives 0.32% (n = 350,000); AID 504720, 2011; activation, % at 20 µM; FAM/BHQ RNA-DNA oligo cleavage fluorescence, 5 h; in the data active = activation above about 50%
Target sequence (P0AE70 whole entry, looked up): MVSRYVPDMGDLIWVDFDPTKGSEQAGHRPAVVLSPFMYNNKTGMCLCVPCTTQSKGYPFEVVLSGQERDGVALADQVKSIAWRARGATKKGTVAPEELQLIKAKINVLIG
PriA SSB inh = inhibitors of Klebsiella pneumoniae PriA binding to SSB C-terminal tail, primary screen, biochemical, AlphaScreen; inhibition, % at 33 µM; actives 0.6% (n = 430,000); AlphaScreen SSBct-PriA binding, biotinylated peptide; PriA–SSB C-terminal tail interaction (Klebsiella pneumoniae); in the data active = inhibition mostly above about 37%, no sharp cut-off; inactive = mostly below about 20%;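 also: plate controls were negative control peptide for no effect and reference peptide for full effect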
Active calls of the source: *; x = no result shown; ! = not confirmed by another sample.

SMILES	BJeLR viability	ugtP null kill	RN4220 kill	MazEF act	PriA SSB inh
CN1CCN(c2nc3c(c(=O)n(C)c(=O)n3C)n2Cc2ccccc2Cl)CC1	0	10	3	19	-4
CCCc1nc(C)cc(N2CCN(c3ccccc3)CC2)n1	-1	9	1	-10	9
O=C(CN1CCN(c2ccccc2)CC1)Nc1ccccc1C(=O)NCCc1ccccc1	x	x	x	3	x
Cc1cc(C(c2ccc(C)o2)c2ccc(C)o2)c(O)c([N+](=O)[O-])c1	-3	67	-13	1	10
Cc1nnc(SCC2=C(C(=O)O)N3C(=O)C(NC(=O)c4cccc(F)c4F)C3SC2)s1 (stereo unspecified)	-1	101*	100*	6	-4
CCCCNC(=O)NCCN1CCOCC1	5	1	3	13	-7
Cc1ccc(Cl)cc1NC1=C/C(=N\S(=O)(=O)c2cccs2)c2ccccc2C1=O	10	46	90*!	-6	x
CCCN1C(=O)/C(=C/c2c(NCCCOC(C)C)nc3c(C)cccn3c2=O)SC1=S	3	14	14	436*	-11
CC(=O)Nc1ccc(C(=O)NCCNC(=O)C2CC2)cc1	x	x	x	x	-9
O=C(Nc1nc(-c2ccccn2)cs1)C1(c2ccccc2)CCOCC1	x	x	x	x	-4
N#C/C(=C/c1ccc(-c2ccc(S(N)(=O)=O)cc2)o1)C(=O)Nc1ccccc1	-12	-2	13	101*	-11
CC(=NNC(=O)CNC(=O)c1ccccn1)c1ccccc1	x	2	-1	x	-1
O=C(NCc1ccc2c(c1)OCO2)C12CN(Cc3ccccc3)CC1C(c1cccc([N+](=O)[O-])c1)=NO2 (stereo unspecified)	-4	3	1	-22	43*
CCCN1CCCc2cc(CCNS(=O)(=O)c3cc(C)c(OC)c(C)c3)ccc21	x	x	x	x	63
CC(=O)Nc1ccc2nc3ccccc3nc2c1	13	x	x	-8	5
Clc1cc2c(c3ncccc13)OCN(CCC1=CCCCC1)C2	x	x	x	x	95*
O=C(Nc1nc(-c2ccccn2)cs1)C1COc2ccccc2O1 (stereo unspecified)	x	16	19	10	71*
c1ccc(-c2cnc(-c3ccccn3)nn2)cc1	7	-6	-15	2	69*
CC1(C)CC(=NNC(=S)Nc2ccccc2F)c2cc(O)ccc2O1	x	14	9	x	45*
Cc1ccc(NC(=O)CSc2nnc([C@@H]3CCCN3C(=O)OC(C)(C)C)o2)c(C)c1	1	0	3	-1	1
CCOC(=O)c1cc(NC(=O)C2C3C=CC(O3)C2C(=O)O)cc(C(=O)OCC)c1 (stereo unspecified)	-1	0	1	4	-5
CCC(=C(c1ccc(OC)cc1)c1ccc(OC)cc1)c1cn(CC(O)CN2CCN(C)CC2)c2ccccc12 (stereo unspecified)	x	40	16	-17	55*
O=C(CSc1cccc2cccnc12)NC1CCS(=O)(=O)C1 (stereo unspecified)	x	x	x	x	37*
COc1ccc(/C=C2\COc3ccccc3C2=O)c(OC)c1	-3	9	6	-1	3

Bioassay records: PubChem BioAssay, several laboratories
